Laboratory results as given in the supplement of paper PMC12632987.

Target: T1, USP38, Q8NB14
T1 chain: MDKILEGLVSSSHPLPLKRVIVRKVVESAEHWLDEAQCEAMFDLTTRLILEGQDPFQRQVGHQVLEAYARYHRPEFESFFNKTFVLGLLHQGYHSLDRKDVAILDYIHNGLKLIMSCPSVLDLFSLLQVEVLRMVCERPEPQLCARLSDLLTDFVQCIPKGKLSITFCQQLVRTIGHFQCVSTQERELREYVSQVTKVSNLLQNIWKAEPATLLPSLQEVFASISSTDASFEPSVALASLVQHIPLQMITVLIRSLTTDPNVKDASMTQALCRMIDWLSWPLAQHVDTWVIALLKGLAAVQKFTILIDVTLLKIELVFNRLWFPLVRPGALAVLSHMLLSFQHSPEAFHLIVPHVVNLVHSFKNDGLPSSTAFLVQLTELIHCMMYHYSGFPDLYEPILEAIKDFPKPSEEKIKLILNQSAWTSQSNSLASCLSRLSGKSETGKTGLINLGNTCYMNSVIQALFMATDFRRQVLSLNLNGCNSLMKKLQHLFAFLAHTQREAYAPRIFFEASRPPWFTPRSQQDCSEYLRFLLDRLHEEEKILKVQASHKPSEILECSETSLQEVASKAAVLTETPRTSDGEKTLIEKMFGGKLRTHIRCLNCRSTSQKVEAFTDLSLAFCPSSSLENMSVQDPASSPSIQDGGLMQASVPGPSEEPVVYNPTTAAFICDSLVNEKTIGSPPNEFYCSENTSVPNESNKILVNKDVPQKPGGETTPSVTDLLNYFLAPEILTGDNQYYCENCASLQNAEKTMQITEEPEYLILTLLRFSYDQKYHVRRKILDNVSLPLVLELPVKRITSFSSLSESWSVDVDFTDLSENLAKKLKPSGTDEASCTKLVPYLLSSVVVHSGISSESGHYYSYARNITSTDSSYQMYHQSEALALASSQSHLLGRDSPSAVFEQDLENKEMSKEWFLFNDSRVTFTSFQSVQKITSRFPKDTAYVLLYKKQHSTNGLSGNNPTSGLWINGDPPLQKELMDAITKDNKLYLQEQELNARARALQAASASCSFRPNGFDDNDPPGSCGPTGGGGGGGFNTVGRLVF
Test: median log2 fold change of GCK-ALFA target abundance (FLAG IP / Myc IP barcode read proportion) (log2 ratio); each designed protein is fused to an ALFA-tag nanobody in HEK293 cells to bring the named protein to FLAG-tagged glucokinase (GCK); Myc marks an untargeted standard; higher = target protein stabilised (more abundant)
Settings: target protein: 3xFLAG-MCP-GCK-ALFA reporter; HEK293 landing pad (RPLP)
Summary of the method: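 HEK293 landing-pad cells received a recombined binder library fused to the ALFA nanobody and were induced with 2 μg mL^−1 doxycycline, then transfected with a plasmid encoding a FLAG-tagged target and a Myc-tagged standard. Lysates were collected after 48 h for anti-FLAG and anti-Myc immunoprecipitation, and the circular RNA barcodes were reverse transcribed, amplified and sequenced. Target abundance for each binder is the median log2 ratio of FLAG to Myc barcode read proportions. Barcodes had to reach a proportion of at least 10^−7 in both replicates, each binder needed at least 3 barcodes per replicate, a pseudocount of 10^−6 was applied, and the two replicates were pooled.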

B1: usp_38_diff_out_9_42_629 (protein)
chain: RKELEERLLELIRETGEVLREAEEVLRELREVDPEAARRFRREVAELLDKIDDKLLKAQRLLLQDESKYPEAQAALDEAERLVEELRRLAEEWRRRLKER
  median log2 fold change: -0.63

B2: usp_38_diff_out_9_172_624 (protein)
chain: DLESKRFKIQWLLADAIDLLQKIAKKADEENKKKLIEAAMLLLKASQLVVEGGDKEEILKLLEEAKKLVKELAKKDPKNKKELEEAIKLIEEAIKLVKEL
  median log2 fold change: -0.076

B3: usp_38_diff_out_9_42_625 (protein)
chain: MKELEEKREETLKLIAEAGRYVDEVIERLAKLDPELARELRREAAEAHDKIVELTQEANKYYLAGEETKEEFLAKLDEIKKIVDELRKRAEELLAAAEAA
  median log2 fold change: 0.146
